In the library only some 3.5% were active in any assay of this set; here they are far more common.
GPR151 activ = activators of human GPR151; PathHunter beta-arrestin GPR151 cells, luminescence; 650,000 tested, 1% active; Q8TDV0; activation, % at 11.2 µM; in the data active = activation above about 4.9%;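 also: 0% = median of compound wells and 100% = cells with positive control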
FBW7 act = human FBW7 E3 ligase activation, primary screen. normalized activity (activation), % at 26.1 µM. 650,000 tested, 0.13% active. AlphaScreen FBW7–phospho-cyclin E peptide binding, activator screen. Q969H0; in the data active = normalized activity above about 1.9%;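 also: purified mutant Fbw7 with reduced substrate affinity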
MITF primary = human MITF inhibition, primary screen; AlphaScreen MITF homodimerization, bead proximity signal; inhibition, % at 2.6 µM; 650,000 tested, 0.91% active; in the data active = inhibition above about 50%;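 also: 0% = vehicle wells with protein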
Target sequence (O75030 whole entry, looked up): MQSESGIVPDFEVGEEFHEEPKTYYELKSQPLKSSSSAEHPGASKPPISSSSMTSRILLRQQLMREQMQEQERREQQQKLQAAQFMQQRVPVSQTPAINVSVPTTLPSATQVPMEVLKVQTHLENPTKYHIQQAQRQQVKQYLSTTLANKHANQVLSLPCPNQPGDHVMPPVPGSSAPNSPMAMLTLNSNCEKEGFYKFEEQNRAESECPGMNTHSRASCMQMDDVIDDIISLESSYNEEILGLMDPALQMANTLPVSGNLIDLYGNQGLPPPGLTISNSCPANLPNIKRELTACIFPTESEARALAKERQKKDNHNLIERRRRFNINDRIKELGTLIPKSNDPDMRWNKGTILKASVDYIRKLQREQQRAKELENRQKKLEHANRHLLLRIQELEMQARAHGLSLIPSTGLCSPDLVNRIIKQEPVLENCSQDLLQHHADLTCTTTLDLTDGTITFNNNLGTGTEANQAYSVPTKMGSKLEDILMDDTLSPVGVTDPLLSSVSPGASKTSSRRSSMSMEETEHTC
TEAD-YAP block = TEAD-YAP interaction inhibition; inhibition, % at 9.12 µM; AID 1259422; 640,000 tested, 1.4% active; HEK-TIYL cells, TEAD-Gal4/YAP UAS-luciferase luminescence; in the data active = inhibition above about 32%;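 also: 0% = median of test compound wells and 100% = reference inhibitor wells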
MITF confirm = confirmation of human MITF inhibitors; shares compounds with MITF primary; AlphaScreen MITF homodimerization, biotin/His-MITF beads; inhibition, % at 2.6 µM; 4,700 tested, 16% active; AID 1259372;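 active = inhibition above a cutoff derived from the DMSO control wells, cut at about 28% in these data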;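 also: 0% = MITF dimer wells with DMSO only; inhibitors lower the bead chemiluminescence by keeping MITF from dimerizing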
AS interf DR = AlphaScreen optical interference, dose response counter-screen. shares compounds with MITF primary. AlphaScreen optical interference counterscreen, cell-free. IC50, µM. 480 tested, 6% active; call rule not given here
AlphaScreen intf2 = optically interferes with AlphaScreen signal | inhibition, % at 2.6 µM | LysRS AlphaScreen counterscreen, signal interference, triplicate | shares compounds with MITF primary | 4,700 tested, 7.6% active;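 active = inhibition above a cutoff derived from the DMSO control wells, cut at about 30% in these data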
Starred values were filed as active, the others as inactive; · = not tested or not shown.

SMILES	GPR151 activ	FBW7 act	MITF primary	TEAD-YAP block	MITF confirm	AlphaScreen intf2	others
CC(=O)c1ccc(N2CCN(Cc3cccs3)CC2)cc1	0	0	56*	-19	5	0
CCOC(=O)C1CCN(C(=O)COC(=O)Cc2ccsc2)CC1	0	0	9	6	·	·
FC(F)(F)COc1nc(N2CCCCC2)nc(N(c2ccccc2)c2ccccc2)n1	0	0	16	2	·	·
COc1cccc(C(=O)N2c3ccccc3NC(=O)CC2C)c1 (stereo not drawn)	-1	0	7	9	·	·
O=C(Nc1ccc(F)cc1)C1CC(=O)N(Cc2ccccc2)C(=Nc2ccc(F)cc2)S1 (stereo not drawn)	-1	0	-5	-3	·	·
NC1CCN(Cc2cccc(F)c2)CC1	0	0	-13	-2	·	·
CCOc1cc(CN2CCN(Cc3ccc(SC)cc3)CC2)ccc1OC	-1	0	54*	25	0	3
COc1cccc(CN2CCN(Cc3cccs3)C(CCO)C2)c1 (stereo not drawn)	0	0	-3	-5	·	·
CCOC(=O)C1CCCN(Cc2cccc(Br)c2)C1 (stereo not drawn)	2	1	53*	-6	35*	6	AS interf DR=>6.5
CC(C)C[C@H]1C(=O)N2CCN(C(=O)NC3CCCCC3)C[C@@H]2C(=O)N1C	-1	0	70*	1	71*	-10	AS interf DR=>6.5
O=S(=O)(Nc1ccc(O)c2ccccc12)c1cccc2ccccc12	1	-1	-5	10	·	·
CCN1CCCC1CNCC(O)COc1ccccc1 (stereo not drawn)	-1	0	56*	2	-12	-7
O=S(=O)(c1ccc(F)cc1)N1CCN(C2CCCCC2)CC1	2	0	85*	15	1	12
CS(=O)(=O)N1CCN(C2CCCCC2)CC1	0	0	58*	-5	-1	0
COc1cc(OC)cc(C(=O)Nc2cc(C(=O)N3CC(C)CC(C)C3)ccc2N2CC3CC(C2)c2cccc(=O)n2C3)c1 (stereo not drawn)	2	0	1	-9	·	·
O=C1Nc2ccc(Cl)cc2/C1=N\N1C(=O)c2ccccc2C1=O	0	0	4	5	·	·
CN(CCC#N)C(=O)COC(=O)c1c2c(nc3ccccc13)/C(=C/c1ccco1)CC2	1	0	73*	-25	80*	-4	AS interf DR=>6.9
CCOc1ccccc1N1CCN(C(=O)C2CCNCC2)CC1	0	0	58*	6	11	13
C/C(=N\NC(=O)c1n[nH]c2c1CCCC2)c1ccc(O)cc1	-1	0	6	24	·	·
CCCCN(C)c1nc(N)c([N+](=O)[O-])c(N2CCOCC2)n1	5	0	0	2	·	·
CCCCOCC(O)CN1CCCCCC1 (stereo not drawn)	0	0	1	-3	·	·
O=C1OC(c2ccc(Cl)cc2Cl)=N/C1=C\c1ccc([N+](=O)[O-])o1	0	0	56*	-1	51*	2	AS interf DR=>6.1
CC(=O)C1=C(O)C(=O)N(CCN2CCNCC2)C1c1ccc(F)cc1 (stereo not drawn)	-1	0	101*	1	23	13
CN(CCC(N)=O)Cc1ccc(F)cc1	-3	0	56*	11	-12	-8
CCn1cc(Br)c(C)n1	1	0	-1	17	·	·
SMILES	GPR151 activ	FBW7 act	MITF primary	TEAD-YAP block	MITF confirm	AlphaScreen intf2	others
COc1ccc(CN2CCN(Cc3ccccc3Cl)CC2)c(OC)c1OC	0	0	54*	4	14	18
CC(=O)N1CCN(C2=NC(=O)/C(=C\c3ccccc3OC(C)C)S2)CC1	1	0	2	-3	·	·
CCCS(=O)(=O)N1CCN(Cc2ccc(OCc3ccccc3)c(OC)c2)CC1	0	0	64*	-4	7	9
Cc1ccccc1CN1CCN(C(=O)C(c2ccccc2)c2ccccc2)CC1	-1	0	38	2	·	·
CCNCC(=O)c1[nH]c(C)c(C(C)=O)c1C	0	0	51*	6	-4	-4
O=C(Nc1ccccc1)/C(=C\c1cccc([N+](=O)[O-])c1)NC(=O)c1ccccc1Cl	0	0	-1	6	·	·
O=C1OC(OC(=O)c2ccco2)C(Nc2ccccc2)=C1Cl (stereo not drawn)	-1	0	71*	-2	-25	-7
O=C(O)CN1C(=O)SC(Nc2ccccc2)C1=O (stereo not drawn)	-3	0	0	-7	·	·
CC(C)(C)C(=O)Nc1nnc(C2=COCCO2)o1	1	0	0	12	·	·
COc1cccc(CN2CCC(N3CCN(c4ccccc4F)CC3)CC2)c1	1	0	73*	5	-9	-4
Cc1c(C(=O)NCc2ccco2)sc2ncnc(N3CCCCC3C)c12 (stereo not drawn)	0	0	8	-14	·	·
COc1ccc(-c2nc3ccccc3c(=O)n2CC(=O)C(C)(C)C)cc1OC	-1	0	4	-21	·	·
CCOC(=O)c1ccc(Oc2nc(N(C)C)nc(N(C)C)n2)cc1	1	0	54*	-10	3	7
Cc1ccc(C(C)C)cc1OCCCCn1ccnc1	2	0	53*	1	8	8
CN(C(=O)Cc1nc(N)n[nH]1)C1(C(=O)Nc2ccccc2)CCCCC1	-1	-1	64*	-4	92*	101*
Cn1c(SCC#N)nnc1-c1cnccn1	0	0	69*	-1	10	18
Cc1ccc2nc(-c3ccc(NC(=O)c4ccc(I)cc4)cc3)oc2c1	-2	0	-13	-1	·	·
C=CCN1C(=O)C(O)(CC(=O)c2ccc(Cl)s2)c2ccccc21 (stereo not drawn)	-1	0	-12	-5	·	·
COc1ccc(CNCc2ccco2)cc1OCc1ccccc1	-1	0	41	-12	·	·
COC(=O)C1=C(C(=O)OC)SC(=C2C(=S)C(C)(C)N(C(=O)Cc3ccccc3)c3c(C)cc(C)cc32)S1	-1	0	-4	2	·	·
COCCNC(=O)C(C(=O)c1ccc(F)cc1)n1cc(Cl)ccc1=O (stereo not drawn)	-1	0	12	-3	·	·
CCN(CCN(C)C)Cc1ccc(Cl)c(Cl)c1	1	0	54*	-5	3	-5
O=C1S/C(=C\c2ccco2)C(=O)N1c1ccccc1Cl	2	0	78*	8	79*	-7	AS interf DR=>6.5
OC1CCC(Nc2nccn3c(-c4ccc(F)cc4)cnc23)CC1 (stereo not drawn)	-1	0	3	-6	·	·
N[C@@H](C(=O)N[C@@H]1C(=O)N2C(C(=O)O)=C(CSC3CNNN3)CS[C@H]12)c1ccc(O)cc1 (stereo partly drawn) (tested in a mixture with another compound)	2	0	63*	-1	72*	29	AS interf DR=0.67*
COc1cc(OC)c(OC)cc1CN1CCN(Cc2cc(OC)c(OC)cc2OC)CC1	0	0	71*	0	-4	10
CCCOCc1ccc(O)c2ncccc12	0	-2	81*	22	80*	100*
CCCS(=O)(=O)N1CCN(Cc2ccc(OC)c(OC)c2OC)CC1	0	0	52*	-1	7	7
Oc1ccc(-c2csc(NCc3ccccc3)n2)cc1O	0	0	26	-82	·	·
